# Potency and affinity values are given separately. Unmarked numbers belong to inactive results. Activity calls are given as the source filed them. No rule for the calls is given here.
# Assay: viability loss in mammalian cells – cytotoxicity control, dose response (AID 492950)
# Details: mammalian cell viability, cytotoxicity counter-screen; series mostly up to 40 µM; viability: at the top concentration
Compound,viability,outcome
CCCc1[nH]nc2c1C(c1ccoc1)C(C#N)=C(N)O2 (stereo unspecified),86.2%,–
CC(/C=N/NC(=O)Cc1cc(=O)[nH][nH]1)=C\c1ccccc1,88.2%,–
O=C(CSc1nnc(-c2ccccc2Cl)o1)Oc1ccc(Br)cc1,89.2%,–
O=C(Cc1cc(=O)[nH][nH]1)N/N=C/c1cccc(Cl)c1Cl,–,inactive
COc1ccc(/C=C2/C(=O)N(c3ccccc3)N=C2C)c(OC)c1,90.2%,–
CCOc1ccc(-c2[nH]nc3c2C(c2ccc(O)cc2)C(C#N)=C(N)O3)cc1 (stereo unspecified),96.8%,–
O=C(Cc1cc(=O)[nH][nH]1)N/N=C/c1ccccc1[N+](=O)[O-],92.8%,–
CCOC(=O)C/C(C)=N/NC(=O)COc1ccccc1C,89.7%,–
Cc1nn(C)c(C)c1C1C(C#N)=C(N)Oc2n[nH]c(C)c21 (stereo unspecified),91.1%,–
C/C(=N\NC(=O)Cc1cc(=O)[nH][nH]1)c1cccc([N+](=O)[O-])c1,91.2%,–
Cc1ccc(C2C(C#N)=C(N)Oc3n[nH]c(-c4cccs4)c32)cc1 (stereo unspecified),85.6%,–

# From PubChem BioAssay AID492950 (Southern Research Specialized Biocontainment Screening …, 2010)
